# Source: PubChem (National Center for Advancing Translational Sciences (NCATS))
# a7 integrin act – qHTS for Activators of Integrin-Mediated Alleviation for Muscular Dystrophy | alpha7betagal myoblasts, beta-gal FDG fluorescence, 48 h | Potency, µM (top dose mostly 38.3 µM), for inactives: top-dose activation, hits mostly activators | 0.064% of 350,000 active | AID 624291, 2012;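 note: 100% = response of the positive control SU9516; nearly all actives have a fitted effect of over 60% in size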
#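 Alpha7betagal+/- myoblasts (passage 13) were plated 16-24 hr, then exposed to compounds (1:260 dilution of DMSO stock) for 48 hours at 37C. After MPER lysis, β-galactosidase reporter activity was read as FDG fluorescence (ex 480/em 540) after 30 minutes.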
# uPA generation – qHTS for Inhibitors of Cell Surface uPA Generation | cell surface uPA generation assay, qHTS | Potency, µM (titrated, usually from 38.3 µM), for the others: top-dose activity change, negative = inhibition, most hits filed as inhibitors | 0.31% of 330,000 active | AID 540303, 2011; active = well fitted inhibition curve with a large enough effect; inconclusive = small, poorly fitted or top-dose-only effect; inactive = no such curve, though single readings can be large or run the other way; tested in mouse RAW 264.7 cells; note: % is set by controls: 0 for no effect and ±100 for the full control effect; nearly all actives have a fitted effect of over 55% in size
# VP16 counter – VP16 counterscreen qHTS for inhibitors of ROR gamma transcriptional activity; Drosophila S2 Gal4-VP16 UAS-luciferase, luminescence, 20 h; Potency, µM (doses to about 53.6 µM), for inactives: at the top dose activity, negative = inhibition, usual class: inhibitors; 3.5% of 310,000 active;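 note: Gal4-VP16 expression switched on by copper sulfate through the metallothionein promoter; % is set by controls: 0 for no effect and ±100 for the full control effect; nearly all actives have a fitted effect of over 50% in size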
# RORgamma inh – qHTS for inhibitors of ROR gamma transcriptional activity. Nuclear receptor ROR-gamma (Mus musculus), P51450. Drosophila S2 Gal4-RORgamma UAS-luciferase reporter, 20 h. Potency, µM (highest dose often 53.6 µM), without a hit: at the top dose activity change, negative = inhibition, usual class: inhibitors. 5.4% of 310,000 active. AID 2551, 2010; note: % is set by controls: 0 for no effect and ±100 for the full control effect; nearly all actives have a fitted effect of over 60% in size
# Target sequence (P51450 whole entry, looked up, the tested form may be a part): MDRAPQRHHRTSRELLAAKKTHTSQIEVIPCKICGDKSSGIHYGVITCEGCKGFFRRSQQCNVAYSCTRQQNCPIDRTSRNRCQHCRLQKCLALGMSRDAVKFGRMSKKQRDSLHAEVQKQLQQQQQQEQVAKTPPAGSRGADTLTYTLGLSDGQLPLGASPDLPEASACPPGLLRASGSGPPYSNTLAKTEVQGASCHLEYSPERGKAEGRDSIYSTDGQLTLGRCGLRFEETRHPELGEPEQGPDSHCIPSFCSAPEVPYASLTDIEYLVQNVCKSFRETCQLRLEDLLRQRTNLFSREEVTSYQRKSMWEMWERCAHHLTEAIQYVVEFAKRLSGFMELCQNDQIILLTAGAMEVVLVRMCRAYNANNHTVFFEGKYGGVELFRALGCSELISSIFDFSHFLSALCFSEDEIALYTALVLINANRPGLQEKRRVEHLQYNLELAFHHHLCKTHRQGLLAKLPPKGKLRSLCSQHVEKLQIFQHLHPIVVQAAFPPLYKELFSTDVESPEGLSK
#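 Stably transfected Drosophila Schneider cells are the test system, with ROR gamma fused to Gal4 and luciferase under UAS control; luminescence is read after 20 hr of 700 uM copper sulfate induction at ambient temperature.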
# BCR signal inh – qHTS Assay to Find Inhibitors of Chronic Active B-Cell Receptor Signaling | ABC-DLBCL IkBa-CBG/CBR reporter, luminescence ratio, 4 h | Potency, µM (titrated, usually from 46.1 µM), inactives show at the highest dose activity change, negative = inhibition, hits mostly inhibitors | 0.05% of 340,000 active | AID 493014, 2011; active = well fitted inhibition curve with a large enough effect in the signal ratio, with a control signal flat, not every such curve was filed as active; inconclusive = small, poorly fitted or top-dose-only effect, or effect the other way, or a change in a side signal; the % refers to the signal ratio;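 note: plate controls were basal doxycycline-induced cells for no effect and cells given 10 µM MG132 for full effect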
#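 Doxycycline induced both beetle luciferases in TMD8 lymphoma cells; IKK-driven degradation limits the IkappaBalpha-fused green signal, while red luminescence normalises for cell number and nonspecific effects. Compounds tested up to 46 uM, 4 hrs.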
# Mito fusion yeast – qHTS Assay for Small Molecule Inhibitors of Mitochondrial Division or Activators of Mitochondrial Fusion; S. cerevisiae fusion-defective mutant growth rescue, CellTiterGlo 48 h; Potency, µM (top dose mostly 46.1 µM), inactives show at the highest dose growth rescue (activation), usual class: activators; 0.23% of 320,000 active; AID 485298, 2010; note: % of control where 0% means no effect; nearly all actives have a fitted effect of over 45% in size
#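 Temperature-sensitive fusion-defective S. cerevisiae (e.g. fzo1-1, mgm1-5) were grown with compound in YPEG medium (3% ethanol, 3% glycerol) for 48 hours at 37C. Growth rescue was measured as viability by CellTiterGlo luminescence after 10 minutes at ambient.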
# Starred values were filed as active, the others as inactive; i = inactive; u = inconclusive; x = no result shown; [ ] = remark or other dose. In the library only some 5.5% were active in any assay of this set; here they are far more common. Unless noted, calls come from the whole dose curve; as a rule, active = well fitted curve in the direction sought with a large enough effect; inconclusive = small, poorly fitted or top-dose-only effect, or another doubt; inactive = no such curve, though single readings can be large; an effect the other way counts as inactive or inconclusive. Potency is the fitted concentration of half-maximal effect.
SMILES,a7 integrin act,uPA generation,VP16 counter,RORgamma inh,BCR signal inh,Mito fusion yeast
CC(C)c1nc2ccc(Br)cn2c1NC1CCCC1,5%,u,u,7.1µM*,0%,2%
O=[N+]([O-])c1cccnc1N1CCC(c2cc(-c3ccc(Cl)cc3Cl)n[nH]2)CC1,-51%,-7%,u,13%,10%,18%
CNC(=S)N=Nc1c(O)[nH]c2ccccc12,6%,-3%,u,3.2µM*,u,-9%
CSc1nc2ccc(NC(=O)CS(=O)(=O)c3ccccc3)cc2s1,22%,x,x,x,x,x
C=C(C)CNC(=S)Nc1cccc(N)n1,-15%,6%,u,2.8µM*,8%,0%
CCc1nnc(SCC(=O)Nc2nccs2)n1CC,101%,-1%,-3%,-4%,u,3%
Cc1ccc(NC(=S)NNC(=S)NC2CCCCC2)cc1,4%,-3%,u,16µM*,-24%,1%
CCCOc1ccc(CC(=O)NCc2ccco2)cc1OC,-24%,1%,5%,11µM*,-3%,-4%
C=C(C)CNC(=S)N/N=C(\C)c1ccc(Cl)s1,-13%,-2%,2.8µM*,0.89µM*,-1%,-11%
CCOc1ccccc1NC(=O)CN1C=NS(=O)(=O)c2ccccc21,x,x,x,x,-1%,x
CN(C)c1ncc2nc(-c3ccc(F)cc3)c(=O)n(-c3ccccc3)c2n1,x,x,0%,13%,x,x
CCOc1ccc(N2CC(NS(=O)(=O)c3cccnc3)CC2=O)cc1 (centres undefined),0%,17%,x,x,u,-2%
CCOC(=O)[C@H]1[C@H]2COc3cc(OC)ccc3[C@@H]2N2C(=O)c3c(C)cc(C)cc3NC(=O)[C@@]12C,15%,-1%,x,x,-2%,x
Cc1ccc(O)c(C2=Nc3ccccc3C2(C)C)c1,11%,-13%,-6%,13%,1%,-3%
COc1ccc(CNc2ncnc3ccc(-c4ccc5c(c4)OCO5)cc23)c(OC)c1,x,x,2%,u,x,x
COc1ccccc1N1CCN(C(=O)c2ccc3c(=O)n(Cc4ccco4)c(=S)[nH]c3c2)CC1,-49%[7.66 µM],-4%,u,6.3µM*,u,0%
Cc1csc(NC(=O)c2ccccc2)n1,-9%,u,-14%,-81%,u,-5%
CCC1C(=O)C(CC)C(c2ccccc2)NC1c1ccccc1 (centres undefined),-25%,-2%,1%,0.28µM*,5%,-44%
O=C(Cc1cccc(NC(=O)C2CCN(C(=O)C3CCCC3)CC2)c1)Nc1cccc(C(=O)N2CCOCC2)c1,12%,19%,x,x,x,x
CCOc1ccccc1OCCC(=O)OCC(=O)Nc1c(C)cc(C)cc1C,-19%,11%,x,x,-1%,0%
FC(F)(F)c1ccccc1-n1c(-c2cnccn2)n[nH]c1=S,-3%,4%,-1%,11µM*,u,0%
Cc1nnc(NC(=O)c2sc3nc(-c4cccs4)cc(C(F)(F)F)c3c2N)s1,-14%,-2%,u,4µM*,u,3%
COC(=O)c1ccccc1NC(=S)NC(=O)CC(C)C,-9%,x,u,13µM*,u,-12%
O=C1C2CCCN2C(c2ccc(F)cc2)N1c1ccc(Cl)cc1 (centres undefined),21%,5µM*,0%,19%,1%,-2%
CNC(=S)N/N=C/c1cn(CCOc2ccc(OC)cc2)c2ccccc12,21%,-10%,3.2µM*,2.2µM*,u,u
SMILES,a7 integrin act,uPA generation,VP16 counter,RORgamma inh,BCR signal inh,Mito fusion yeast
CCN(CC)c1ccc(/C=N/NC(=O)c2cccc(S(=O)(=O)N3CCOCC3)c2)cc1,-29%,-6%,u,16µM*,-1%,10%
O=C(NNC1=C(C(=O)C(F)(F)F)CCC1)c1cccc(Cl)c1,-13%,-5%,u,u,u,3%
Cc1cc(C)n(CCC(=O)N2CCN(S(=O)(=O)c3ccccc3)CC2)n1,21%,-12%,-5%,-43%,-13%,-3%
C=CCN(CC=C)S(=O)(=O)c1ccc(NC(=S)NC(=O)/C=C/c2ccc(C)cc2)cc1,12%,-2%,u,10µM*,x,5%
CCNC(=S)N1CCN(C(c2ccccc2)c2ccccc2)CC1,7%,-3%,-4%,45%,u,24%
O=C(CCN1CCc2ccccc2CC1)c1ccc2c(c1)OCCO2,-67%,-11%,4µM*,6.3µM*,u,-2%
CCCCCCCCCCCn1nnnc1N,-18%,1%,x,x,x,x
Cc1ccc(S(=O)(=O)NNc2nc3ccccc3nc2C(F)(F)F)cc1,-10%,-1%,u,18µM*,12%,-3%
NNc1nc(-c2ccccc2Cl)c2cc(Br)ccc2n1,-1%,-12%,u,11µM*,-2%,-12%
Cc1cc(C)c2cccc(NC(=S)NC(=O)c3ccccc3)c2n1,0%,x,3.2µM*,u,u,-1%
Cc1c(C(=O)NC(=S)Nc2ccc3c4c(cccc24)CC3)cccc1[N+](=O)[O-],-4%,1%,5µM*,2.2µM*,-2%,-4%
COCCNC(=O)c1ccc2c3n(nc2c1)-c1ccccc1CO3,56%,4µM*,-27%,u,u,-8%
CC(CC(=O)Nc1nc2ccccc2[nH]1)c1ccccc1 (centres undefined),17%,-8%,4.5µM*,u,u,12%
COc1cc(/C=C/c2nc3ccccc3s2)cc(OC)c1O,i,0%,-9%,-2%,u,-4%
CCOC(=O)C1=C(Cc2ccc(C)cc2)C(=O)c2ccccc2C1=O,x,x,u,11µM*,u,-2%
COc1ccc(CNc2cc(-c3ccccc3OC)ncn2)c(OC)c1,x,x,6%,-8%,x,x
